Bioassay records as filed in PubChem.
Sampled rows, rich in hits. Any-hit rate of the full collection: about 1.9%.
ROCK2 blocker = inhibitors of human Rho kinase 2 | O75116 | purified ROCK2, Kinase-Glo ATP depletion luminescence | inhibition, % at 6 µM | 60,000 tested, 0.35% active | AID 604;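 active = inhibition above the screen-wide mean inhibition plus 3 SD, cut at about 18% in these data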
JNK3 blocker = JNK3 (human) kinase inhibition | 60,000 tested, 0.61% active | inhibition, % at 8 µM | P53779 | purified JNK3 kinase activity, HTS; in the data active = inhibition above about 17%
Target sequence (P53779 whole entry, looked up): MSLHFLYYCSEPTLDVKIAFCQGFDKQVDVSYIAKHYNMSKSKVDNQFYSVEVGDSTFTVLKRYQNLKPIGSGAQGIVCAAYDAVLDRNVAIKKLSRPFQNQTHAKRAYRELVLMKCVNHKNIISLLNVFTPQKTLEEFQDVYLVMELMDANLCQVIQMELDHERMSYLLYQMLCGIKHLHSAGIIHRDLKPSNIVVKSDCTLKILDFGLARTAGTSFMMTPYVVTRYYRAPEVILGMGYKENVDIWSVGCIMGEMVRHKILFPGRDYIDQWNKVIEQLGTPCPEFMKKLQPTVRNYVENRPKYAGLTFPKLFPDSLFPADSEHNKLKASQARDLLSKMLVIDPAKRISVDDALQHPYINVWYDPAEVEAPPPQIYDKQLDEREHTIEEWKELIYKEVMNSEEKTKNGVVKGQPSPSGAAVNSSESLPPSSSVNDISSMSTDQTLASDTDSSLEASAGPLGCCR
PKA inh = inhibitors of human protein kinase A; P17612; PKA Kemptide phosphorylation, Kinase-Glo ATP luminescence; inhibition, % at 6 µM; 65,000 tested, 0.1% active; AID 524;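 active = inhibition above the screen-wide mean inhibition plus 3 SD, cut at about 21% in these data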
Jurkat tox 60K = cytotoxic compounds reducing Jurkat cell viability; Jurkat E6.1 viability, ATP luminescence, 48 h; inhibition, % at 4 µM; 56,000 tested, 1.2% active; AID 463;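 active = inhibition above the mean inhibition of all tested compounds plus 3 SD, cut at about 28% in these data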
Hsp90 inh = displaces geldanamycin probe from tumor Hsp90 | P07900 | NCI-N417 lysate Hsp90, Cy3B-geldanamycin FP displacement | inhibition, % at 30 µM | 64,000 tested, 0.35% active;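 active = inhibition above 50%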
Of the large screens only hits and unclear results are named; the others gave an inactive call.

c1ccc2[nH]c(CSc3ncnc4c3oc3ccccc34)nc2c1	JNK3 blocker 19
Cc1cc(SCC(N)=O)nc(SCC(=O)c2ccccc2)n1	Hsp90 inh 91
CCCCOc1cccc(NC(=O)CSc2nccn2C)c1	none
CN(C)c1ccc(C(=O)c2ccc(N(C)C)c(N)c2)cc1N	Jurkat tox 60K 60
COc1cc2c(cc1OC)C(c1cccs1)NCC2 (stereo not given)	none (no result: ROCK2 blocker, JNK3 blocker, Jurkat tox 60K, Hsp90 inh)
O=C(Nc1cccc(NC(=O)c2nccc3ccccc23)c1)c1ccco1	none
O=C(CCn1cnc2ccccc2c1=O)Nc1ccc(S(=O)(=O)N2CCCC2)cc1	JNK3 blocker 26.6
CC(=O)c1c(C)[nH]c(C(=O)OCn2nnc3ccccc3c2=O)c1C	JNK3 blocker 18.4
CCN1CCN(c2ncnc3c2cnn3-c2ccc(Cl)cc2)CC1	none
CCn1c(Cn2nnc(-c3ccccc3)n2)nnc1SCc1ccc(Cl)c(Cl)c1	none
CCc1ccc(CNc2ccc(N3CCN(C(C)=O)CC3)cc2)cc1	Hsp90 inh 57.4
O=C1c2ccccc2C(=O)C1c1ccncc1	JNK3 blocker 50.7
Cc1nn(Cc2c(Cl)cccc2Cl)c(C)c1NC(=O)c1cc(C(C)C)on1	Jurkat tox 60K 44.9
COc1cc(OC)cc(C(C)=O)c1	none
CCOc1ccc2nc(-c3ccccc3)[nH]c2c1	Jurkat tox 60K 76
CC(=O)Oc1cc2oc(=O)cc(C)c2cc1OC(C)=O	Hsp90 inh 58
Cc1cc(C)c(C)c(OCC(=O)NCc2nc(-c3ccccc3)no2)c1	none
Cc1occc1C(=O)NC(C)C(C)(C)C (stereo not given)	Hsp90 inh 80.0
Nc1nc(-c2ccccc2)cc(N2CCCCC2)n1	Jurkat tox 60K 78
COc1ccc(-n2cnnc2SCc2csc(-c3ccccc3)n2)cc1	none
Clc1ccc(-n2ncc3c(NCc4ccco4)ncnc32)cc1	none (no result: Jurkat tox 60K)
c1ccc2c(c1)[nH]c1c(N3CCCC3)ncnc12	Jurkat tox 60K 33
Cc1ccc2c(c1)nnn2C1CCN(S(=O)(=O)c2ccc(C(=O)N3C(C)CCCC3C)cc2)CC1 (stereo not given)	Jurkat tox 60K 43
CCCCCCCCCC(=O)NC(CN1CCOCC1)[C@H](O)c1ccccc1 (stereo not given in full)	none (no result: ROCK2 blocker, JNK3 blocker, PKA inh, Jurkat tox 60K)
CCC(=O)c1cn(CC(=O)NCc2cccnc2)c2ccccc12	none
Cc1ccc(-c2nc(-c3ccccn3)no2)cc1Cl	none
O=C(Cc1ccc(Cl)c(Cl)c1)OCCN1CCCC1	none (no result: ROCK2 blocker, JNK3 blocker, PKA inh, Jurkat tox 60K)
O=c1c2ccccc2nc2n1CCCCN2	JNK3 blocker 21.0
CC1(C)CC(=O)c2c(O)cc(O)cc2O1	none
O=C(Nc1ccc2oc(Cc3ccc(Cl)cc3)nc2c1)c1cccnc1	Jurkat tox 60K 34.3
O=c1[nH]cnc2cc(Cl)ccc12	ROCK2 blocker 18
CCN1CCN(C(=O)C2CCN(Cc3nc(-c4ccc(Cl)cc4)oc3C)CC2)CC1	none
c1ccc2c(c1)[nH]c1c(N3CCSCC3)ncnc12	none (no result: Jurkat tox 60K)
CCN(C1CCCCC1)S(=O)(=O)c1ccc(S(=O)(=O)NCc2ccncc2)cc1	Jurkat tox 60K 68.7
Oc1ccc2ccccc2c1C=NC12CN3CCN(CN(C3)C1)C2	Hsp90 inh 89.2 (no result: Jurkat tox 60K)
COc1ccccc1S(=O)(=O)Cc1ccc(C(=O)NCCN2CCCCCC2)o1	none
Cc1cc(NC(=O)COc2cccc(Oc3ccccc3)c2)no1	Jurkat tox 60K 50
CC1(C)C2CCC13CS(=O)(=O)N[C@@H]3C2 (stereo not given in full)	none
O=C(Cn1cnc2ccccc2c1=O)NCCC(=O)N1CCN(c2ccccc2)CC1	none
CNC(=O)N(C1=NCC(C)(C)S1)c1ccc(F)c(Cl)c1	Jurkat tox 60K 49
OCC(CO)(CO)N=Cc1c(O)ccc2ccccc12	none
CCCOC(=O)c1[nH]c2c(c1C)C(=O)CC(c1ccc(OC)c(OC)c1)C2 (stereo not given)	none (no result: ROCK2 blocker, JNK3 blocker, Jurkat tox 60K)
CCCc1cc(=O)oc2cc(C)cc(OCC(=O)O)c12	none
Nc1ccc2ncccc2c1	Hsp90 inh 70.4
CCC(CC)NCCCNc1cc(OC)cc2cccnc12	none (no result: ROCK2 blocker, JNK3 blocker, PKA inh, Jurkat tox 60K)
CC1(C)Cc2c(sc3c4nnnn4c4nnnn4c23)CO1	none (no result: Jurkat tox 60K)
O=c1cc(-c2ccccc2)[nH]c2nc3ccccc3n12	JNK3 blocker 19, Jurkat tox 60K 47
C#CC(N)CCC(=O)O (stereo not given)	none (no result: ROCK2 blocker, JNK3 blocker, PKA inh, Jurkat tox 60K)
CCn1ncc(C2=NOC(C(=O)NCc3ccc(OC)cc3)C2)c1C (stereo not given)	Jurkat tox 60K 39
Cn1c(C(=O)N(Cc2ccccc2)Cc2cccs2)cc2sccc21	none
Cc1ccc(S(=O)(=O)NCCSc2nnnn2-c2ccc(C(N)=O)cc2)cc1	PKA inh 54
Cc1ccc(N(C(=O)C2CCCC2)C2C=CS(=O)(=O)C2)cc1C (stereo not given)	none
Cn1c(CSCc2ccc(F)cc2)nnc1SCC(=O)Nc1nccs1	none
COc1ccc(C2=NOC(C(=O)NCc3ccccc3)C2)cc1 (stereo not given)	Jurkat tox 60K 45
CSc1nnc2c3ccccc3n(CCc3ccccc3)c2n1	Jurkat tox 60K 37
O=C(CCn1cnc2ccccc2c1=O)Nc1ccc(S(=O)(=O)N2CCCCC2)cc1	JNK3 blocker 20.2
Cc1cccc(N(C)S(=O)(=O)c2ccc3[nH]c(=O)c(=O)[nH]c3c2)c1	none
COC(=O)c1sc(N)c(C(=O)OC)c1COC(=O)c1c(C)noc1C	Jurkat tox 60K 94
COc1cc(CN/C(C)=C(\C#N)C(N)=O)cc(OC)c1OC	JNK3 blocker 63
CCOC(=O)N1CCN(CC(=O)Nc2c(C(=O)OC)[nH]c3ccc(Cl)cc23)CC1	Jurkat tox 60K 31
COc1ccc(-c2csc(N(CCCN(C)C)C(=O)c3cccs3)n2)cc1	none
O=C(O)c1ccc(Br)c(S(=O)(=O)N2CCCC2)c1	none
C=CCN1CCc2c(cc(O)c(O)c2Br)[C@@H](c2ccccc2)C1	Hsp90 inh 80.6 (no result: ROCK2 blocker, JNK3 blocker, PKA inh, Jurkat tox 60K)
Cc1oc(-c2ccc(Cl)cc2)nc1CN1CCCC(C(=O)N2CCN(C(=O)c3ccco3)CC2)C1 (stereo not given)	Jurkat tox 60K 62
CCn1c(NC(=O)c2cccc(Cn3cc(Cl)cn3)c2)nc2ccccc21	Jurkat tox 60K 75
COc1cc(C2NC(=O)NC(C)=C2C(=O)OC2CCCC(C)C2)ccc1O (stereo not given)	JNK3 blocker 36
CCn1c(SCC(=O)Nc2ccc(NC(C)=O)cc2)nnc1C1CC1	none
CC(C)CC(OC(=O)c1cccs1)C(=O)NCc1cccs1 (stereo not given)	none
CCCc1[nH]n(-c2nc3ccccc3s2)c(=O)c1C=NCCN1CCOCC1	none (no result: Jurkat tox 60K)
CCCCCOC(=O)c1[nH]c2c(c1C)C(=O)CC(c1ccco1)C2 (stereo not given)	Jurkat tox 60K 101
CNC(=O)N(C1=NCC(C)S1)c1ccc(F)cc1F (stereo not given)	none
